Compound activity from PubChem.
C diff HTS = C. difficile growth inhibition; Clostridium difficile clinical isolate growth, OD600, 24 h; stronger effect = lower value; growth activity, negative = inhibition, % at 16 µg/mL (by protocol); 86,000 compounds, 0.25% hits;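 active = mean growth activity at or below -80% and every replicate also at or below -80%; inconclusive = mean at or below -80% but some replicate above -80%; inactive = mean growth activity above -80%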;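 note: 0% = DMSO wells and -100% = levofloxacin 16 µg/mL wells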
Pf Dd2 growth = P. falciparum Dd2 growth inhibition; SYBR Green, 72 h; stronger effect = lower value; activity change, % at 10 µM; 94,000 compounds, 2.3% hits; in the data active = activity change below about -80%; inconclusive = no clear call, values can overlap the other calls
T cruzi growth-1 = T. cruzi proliferation inhibition; inhibition, % at 8.34 µM; T. cruzi beta-gal in NIH3T3, GalScreen luminescence, 90 h; 77,000 compounds, 5.9% hits;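 active = mean inhibition above about 93%, with at least 55% of replicates each passing it, limit read from the data, passing the limit was not always enough; inconclusive = only one of those two conditions holds; inactive = neither condition holds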
T cruzi growth-2 = blocks T. cruzi growth in NIH3T3 host cells. shares compounds with T cruzi growth-1. T. cruzi beta-gal in NIH3T3, GalScreen luminescence, 90 h. inhibition, % at 8.35 µM. 5,600 compounds, 72% hits. AID 651739;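 active = mean replicate inhibition above about 95% and at least 55% of replicates individually reaching it, limit read from the data; inconclusive = only one of the two criteria is met; inactive = neither criterion is met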
T cruzi growth-3 = blocks T. cruzi growth in NIH3T3 host cells. shares compounds with T cruzi growth-1. T. cruzi beta-gal in NIH3T3, GalScreen luminescence, 90 h. inhibition, % at 2.09 µM. 5,600 compounds, 21% hits. AID 651740;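 active = mean inhibition above about 95%, with at least 55% of replicates also reaching it, limit read from the data; inconclusive = meets just one of the two conditions; inactive = meets neither condition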;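 note: plate controls were neutral control median for no effect and positive control median for full effect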
3T3 cytotox = NIH/3T3 (mouse) viability loss; shares compounds with T cruzi growth-1; NIH/3T3 viability, CellTiter-Glo ATP luminescence, 90 h; cytotoxicity (signal decrease), % at 8.35 µM; 5,600 compounds, 14% hits;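 active = mean signal decrease across replicates above about 35% based on untreated-well scatter, with enough replicates individually passing, limit read from the data; inconclusive = no rule stated though some were filed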;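 note: 0% = median of neutral control wells and 100% = median of positive control wells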
3T3 cytotox 2 = kills mouse NIH/3T3 fibroblasts; shares compounds with T cruzi growth-1; inhibition, % at 24.9 µM; 5,600 compounds, 56% hits; NIH/3T3 viability, CellTiter-Glo ATP luminescence, 90 h;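 active = mean loss of cell viability signal at or above a set limit, and enough replicates individually reaching it; inconclusive = meets only the mean limit or only the replicate share; inactive = meets neither condition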;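 note: 0% = median of neutral control wells and 100% = median of positive control wells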
The depositor's hits bear a star; ? = inconclusive; · = not tested or not shown. Hits are enriched below; roughly 6.8% of the tested compounds scored in any of these assays.

SMILES	C diff HTS	Pf Dd2 growth	T cruzi growth-1	T cruzi growth-2	T cruzi growth-3	3T3 cytotox	3T3 cytotox 2
O=C(c1ccccc1)N1CC[C@@H]2[C@H](CO)Nc3ccc(C#Cc4cccc(F)c4)cc3[C@@H]21	-1	-11	46	·	·	·	·
CN1C[C@@H](O)COC[C@@H]2O[C@H](CC(=O)NC3CCCC3)CC[C@H]21	0	-1	-3	·	·	·	·
C[C@@H]1CN([C@@H](C)CO)C(=O)Cc2cc(NS(=O)(=O)c3ccc(F)cc3)ccc2O[C@H]1CN(C)C(=O)Nc1cccc2ccccc12	2	-5	·	·	·	·	·
CCC(=O)N1CC[C@@H]2[C@H]1c1cc(-c3ccc(F)cc3)ccc1N(C)[C@@H]2CO	6	-9	101*	107*	66	8	24*
COCC(=O)N1[C@H](CO)[C@@H](c2ccccc2)C12CN(C(=O)NC1CCCC1)C2	0	40	·	·	·	·	·
CNC[C@@H]1Oc2cc(C#Cc3ccccc3OC)ccc2S(=O)(=O)N([C@@H](C)CO)C[C@H]1C	-4	·	105*	104*	84	10	104*
C[C@H](CO)N1C[C@H](C)[C@H](CN(C)Cc2ccc3c(c2)OCO3)Oc2ccc(NC(=O)CCC(F)(F)F)cc2CC1=O	0	3	46	·	·	·	·
Cc1ccc(S(=O)(=O)Nc2ccc3c(c2)C(=O)N([C@H](C)CO)C[C@H](C)[C@@H](CN(C)Cc2ccc4c(c2)OCO4)OCCCC[C@@H](C)O3)cc1	-3	-35	37	·	·	·	·
CN(C)c1ccc2c(c1)[C@@H]1C[C@H](CC(=O)NCc3ccccc3)O[C@@H](CO)[C@@H]1O2	·	-36	42	·	·	·	·
CC(C)CC#Cc1ccc2c(c1)O[C@H](CN(C)C(=O)Nc1ccccc1)[C@H](C)CN([C@@H](C)CO)S2(=O)=O	-1	-33	107*	108*	?	21	81*
C[C@H](CO)N1C[C@H](C)[C@H](CN(C)C(=O)Nc2ccccc2)OCCCC[C@H](C)Oc2ccc(NS(=O)(=O)c3ccccc3)cc2C1=O	·	17	·	·	·	·	·
CCCN(C)C[C@H]1OCCCC[C@@H](C)Oc2ccc(NS(C)(=O)=O)cc2C(=O)N([C@@H](C)CO)C[C@H]1C	-5	-75	43	·	·	·	·
O=C(CN1CCOCC1)N1CCCCN2[C@@H](CO)[C@H](c3ccc(C#Cc4ccccc4F)cc3)[C@@H]2C1	30	-18	107*	112*	80	42*	102*
C/C=C/c1cnc2c(c1)C(=O)N([C@H](C)CO)C[C@H](C)[C@@H](CN(C)Cc1ccc3c(c1)OCO3)O2	-2	-43	·	·	·	·	·
COc1ccc(NC(=O)Nc2ccc3c(c2)CC(=O)N([C@@H](C)CO)C[C@@H](C)[C@H](CN(C)Cc2ccc(Cl)c(Cl)c2)O3)cc1	13	-54	67	·	·	·	·
O=S(=O)(Cc1ccccc1)N1CCCCN2[C@H](C1)[C@H](c1ccc(-c3ccc(F)cc3)cc1)[C@@H]2CO	6	7	110*	101*	41	14	105*
C[C@@H]1CN([C@H](C)CO)S(=O)(=O)c2ccc(C3=CCCCC3)cc2O[C@H]1CN(C)C(=O)C1CCC1	9	-13	59	·	·	·	·
O=C(C[C@H]1C=C[C@H](NC(=O)c2cccnc2)[C@H](CO)O1)NCCN1CCCCC1	-3	12	5	·	·	·	·
C[C@H]1CN([C@@H](C)CO)C(=O)c2cccc(NC(=O)c3cnccn3)c2O[C@@H]1CN(C)C(=O)NC1CCCCC1	5	4	56	·	·	·	·
CN(C)C(=O)C[C@H]1CC[C@@H](NC(=O)C2CC2)[C@H](CO)O1	2	·	·	·	·	·	·
C[C@@H]1CCCCO[C@@H](CN(C)C(=O)Nc2ccc(F)cc2)[C@@H](C)CN([C@H](C)CO)C(=O)c2cc(NC(=O)Nc3ccc4c(c3)OCO4)ccc2O1	0	11	-23	·	·	·	·
CN1C(=O)c2cc(NC(=O)C3CCOCC3)ccc2OC[C@H]2O[C@@H](CC(=O)NC3CCCC3)CC[C@@H]21	4	12	8	·	·	·	·
Cc1ccc(S(=O)(=O)N(C)C[C@@H]2Oc3c(NC(=O)CCCCCC(=O)Nc4ccccc4N)cccc3C(=O)N([C@@H](C)CO)C[C@H]2C)cc1	-6	-88*	·	·	·	·	·
C[C@@H]1CN([C@@H](C)CO)C(=O)c2cc(NS(=O)(=O)c3ccc(F)cc3)ccc2O[C@@H](C)CCCCO[C@H]1CN(C)CC1CC1	3	-54	62	·	·	·	·
CC(C)C#Cc1ccc2c(c1)O[C@H](CN(C)C(=O)c1ccccc1)[C@H](C)CN([C@H](C)CO)S2(=O)=O	2	-51	88	·	·	·	·
SMILES	C diff HTS	Pf Dd2 growth	T cruzi growth-1	T cruzi growth-2	T cruzi growth-3	3T3 cytotox	3T3 cytotox 2
O=C([C@@H]1[C@@H](CO)[C@@H]2Cn3c(cccc3=O)[C@@H]2N1CC1CC1)N1CCc2ccccc2C1	-3	3	12	·	·	·	·
COc1ccccc1S(=O)(=O)N[C@H]1CC[C@H](CC(=O)N2CCOCC2)O[C@@H]1CO	0	-2	12	·	·	·	·
CC(C)NC(=O)N[C@@H]1CC[C@@H](CCn2cc(-c3ccccc3)nn2)O[C@H]1CO	-1	-12	44	·	·	·	·
C[C@H]1CN([C@@H](C)CO)C(=O)Cc2cc(NC(=O)Nc3ccc4c(c3)OCO4)ccc2O[C@@H]1CN(C)S(C)(=O)=O	10	3	·	·	·	·	·
COc1ccc(NC(=O)N2CCCCN3[C@H](CO)[C@H](c4ccc(C#Cc5ccccn5)cc4)[C@H]3C2)cc1	16	-3	93	·	·	·	·
O=C(Nc1cc(F)ccc1F)N1CCCCN2[C@H](CO)[C@H](c3ccc(-c4ccncc4)cc3)[C@H]2C1	5	-19	101*	111*	80	7	19
CCS(=O)(=O)Nc1ccc2c(c1)C(=O)N(C)C[C@H](OC)[C@H](C)CN(CC1CCCCC1)[C@@H](C)CO2	·	·	-30	·	·	·	·
O=C(O)[C@@H]1[C@@H](CO)[C@@H]2Cn3c(ccc(C4=CCCCC4)c3=O)[C@@H]2N1Cc1ccccc1F	6	-8	10	·	·	·	·
C[C@@H]1CN([C@@H](C)CO)C(=O)c2cc(N(C)C)ccc2O[C@H]1CN(C)Cc1ccc2c(c1)OCO2	1	17	-17	·	·	·	·
O=C(c1ccc(F)cc1)N1CCCCN2[C@@H](CO)[C@@H](c3ccc(/C=C/c4ccccc4)cc3)[C@@H]2C1	17	-56	112*	98*	63	88*	104*
CC(C)(O)C#Cc1ccc([C@H]2[C@@H](CO)N3CCCCN(C(=O)c4cccc(F)c4)C[C@@H]23)cc1	3	19	103*	105*	46	15	-30
